# Only some compounds are listed: those with a hit (about 15% of all), similar ones and a draw of the others.
# Pf growth 96h – inhibits malaria parasite growth, 96 h. Potency, µM (highest dose often 28.7 µM), hits mostly inhibitors. 320,000 compounds, 6.9% hits. P. falciparum luciferase reporter growth, 96 h
#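 Erythrocytes infected with luciferase-expressing P. falciparum were dispensed at 2% hematocrit and 0.05% parasitemia (final), then incubated with compounds 96 hours at 37 C in 5% CO2. Luminescence after detection reagent addition reported growth.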
# Sm TGR inh – inhibitors of Schistosoma mansoni thioredoxin glutathione reductase | Q962Y6 | purified TGR, DTNB reduction, TNB absorbance 405 nm | Potency, µM (titrated, usually from 114 µM), actives largely listed as inhibitors | 360,000 compounds, 3% hits; also: nearly all actives have a fitted effect of over 60% in size
#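 Kinetic colorimetric format: TGR-catalysed, NADPH-driven DTNB reduction monitored via TNB absorbance. Enzyme dispensed at 20 nM; compound exposure 15 min at room temperature before reaction start.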
# SARS PLpro yeast – SARS-CoV PLP inhibition in yeast; S. cerevisiae expressing SARS-CoV PLpro, growth rescue; Potency, µM (series often up to 32.9 µM), actives largely listed as activators; 330,000 compounds, 0.19% hits; AID 485353; calls by dose curve; also: nearly all actives have a fitted effect of over 55% in size
# Pf growth 48h – P. falciparum growth inhibition at 48 hours (one generation). P. falciparum luciferase growth in erythrocytes, 48 h. Potency, µM (doses to about 28.7 µM), actives largely listed as inhibitors. 310,000 compounds, 5.9% hits. AID 504832
#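 Cell-based growth assay: transgenic P. falciparum expressing firefly luciferase, cultured in red cells within RPMI 1640 containing 0.5% w/v Albumax, 24 mM bicarbonate and gentamycin. A drop in luciferase activity indicates inhibition.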
# HCV inhibitor – HCV inhibition | Huh7.5.1 HCVcc-Cre infection, luciferase reporter, 44 h | Potency, µM (series often up to 41.8 µM), hits mostly inhibitors | 340,000 compounds, 3.4% hits
#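 Cells (1,000/well) were plated 4 h before compound, then infected with HCVcc-Cre virus (~0.5 moi). After 44 h further culture, infection was read as luciferase luminescence following a 15 min substrate incubation at room temperature.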
# HCMV inh – blocks human cytomegalovirus replication; activity change, negative = inhibition, % at 57.5 µM; HFF cells, HCMV-luciferase reporter, 72 h; active compounds read low; 410,000 compounds, 4.5% hits; in the data active = activity change below about -60%; inconclusive = no clear call, values can overlap the other calls; inactive = above about -39%
#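 Human foreskin fibroblasts infected with luciferase-reporter HCMV at MOI 1 PFU/cell, compounds at two doses. Luciferase measured 72 h post infection; normalized to buffer-only basal and Salinomycin (10uM) controls.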
# A number is an active result; 0 = inactive; ? = inconclusive; - = no result shown; ! = repeats disagree; [ ] = another dose, or the depositor's remark. Unless noted, calls follow the shape of the dose curve; as a rule, active = well fitted curve in the direction sought with a large enough effect; inconclusive = small, poorly fitted or top-dose-only effect, or another doubt; inactive = no such curve, though single readings can be large; an effect the other way counts as inactive or inconclusive.
SMILES,Pf growth 96h,Sm TGR inh,SARS PLpro yeast,Pf growth 48h,HCV inhibitor,HCMV inh
CCOC(=O)[C@@H]1[C@H]2COc3ccc(Br)cc3[C@H]2N2C(=O)N(c3ccc(C)cc3)C(=O)[C@]12C,11.7µM,0,0,?,0,?
Cc1cccc(N2CCN(C(=O)c3ccncc3)CC2)c1C,0,0,0,0,?,0
O=C(NCc1ccco1)c1ccc(COc2cccc3ccccc23)cc1,7.4µM,0,0,7.4µM,?,?
Cc1ccc(NC(=O)CSc2nc3ccccc3nc2Cc2ccccc2)c(C)c1,-,0,-,-,-,0
COC(=O)c1ccc(NC(=O)CSc2nn3c(=O)c(C)nnc3s2)cc1,?,0,0,?,0,0
O=C(NCCc1c[nH]c2ccccc12)c1cc2sccc2n1Cc1ccccc1,0,0,0,-,5µM,0
Cc1nn(-c2ccccc2)c(C)c1/C=N/NC(=O)CSc1nc2ccccc2c(=O)n1-c1ccc(Br)cc1,0,0,0,0,?,0
O=C(Nc1ccc(F)cc1F)c1ccc2c(c1)CCN2S(=O)(=O)c1ccc(Cl)cc1,-,0,-,-,-,0
Cc1ccc(Nc2sc(C(=O)c3ccccc3)c(N)c2C(N)=O)cc1,-,50µM,-,-,-,0
CCOC(=O)c1cc(C)n(-c2ccccc2)c1C,0,0,0,0,0,-77
Cc1nn(Cc2ccc(C(=O)N3c4ccc(F)cc4CCC3C)o2)c(C)c1Br (stereo unspecified),13µM,?,0,-,0,0
O=C(NCc1ccco1)/C(=C\c1cccs1)NC(=O)c1cccs1,?,0,0,0,0,0
Cc1nc(N)c(C#N)c(-c2ccccc2)c1C,0,0,0,0,0,0
CCCCOc1cccc2c(=O)n(CC(=O)Nc3ccc4c(c3)OCCO4)ccc12,-,-,-,-,-,0
Cc1c(NC=C(C#N)C#N)c(=O)n(-c2ccccc2)n1C,0,0,0,0,0,0
N=c1c(C(=O)NCC2CCCO2)cc2c(=O)n3ccccc3nc2n1Cc1ccccc1 (stereo unspecified),?,0,?,?,7.1µM,0
CCOc1ccc(Nc2cc(C)nc(-n3nc(C)cc3C)n2)cc1,?,0,0,1.9µM,?,-84
COc1cccc(-n2c(=O)c3sc4ccccc4c3n(CC(=O)Nc3ccccc3OC)c2=O)c1,-,0,-,-,-,0
CSc1ccc(CCNC(=O)c2cc3cc(S(=O)(=O)N4CCCCC4)ccc3n2C)cc1,-,0,-,-,-,-67
CCC(C)NC(=O)c1nn(Cc2ccccc2)c(=O)c2ccccc12 (stereo unspecified),?,0,0,?,0,0
Cc1c(C(=O)Nc2ccc(Oc3ccccc3)cc2)sc2nc3n(c(=O)c12)CCC3,17µM,0,0,12µM,6.3µM,0
Cc1ccccc1OCC(=O)Nc1cc(Cl)ccc1Oc1ccccc1,5.22µM,0,0,?,0,0
On1onc2c3cc(-c4ccccc4)nc3ccc21,-,0,0,?,2.24µM,-108.0
CCCc1nc2nc(C)c(NS(=O)(=O)c3ccc(CC(C)C)cc3)c(=O)n2[nH]1,0,0,0,0,0,0
CCOC(=O)C(CC)Sc1ccc2nnc(CCNS(=O)(=O)c3ccccc3)n2n1 (stereo unspecified),?,0,0,0,0,-103
SMILES,Pf growth 96h,Sm TGR inh,SARS PLpro yeast,Pf growth 48h,HCV inhibitor,HCMV inh
c1cncc(Nc2c3ccccc3nc3ccccc23)c1,0,0,0,?,?,-85.9
COc1ccc(Nc2nc(N3CCOCC3)nc(N3CCOCC3)n2)cc1,0,0,0,0,?,0
CCCCCCSc1ccc([C@@H]2[C@H]3C(=O)N(C)C(=O)[C@H]3[C@]3(C(=O)OC)CCCCN23)cc1OC,7.38µM,?,0,?,0,0
COC(=O)C[C@@H]1CC[C@@H](NS(=O)(=O)c2ccc(OC)cc2)[C@@H](CO)O1,-,-,-,-,-,0
Cc1cccn2c(=O)c(C=O)c(N3CCCCC3)nc12,0,0,0,0,0,?
O=C(Nc1ccc(F)cc1)C1CC(=O)n2cnnc2N1 (stereo unspecified),0,0,0,0,0,0
CCN(CC)c1ccc(-c2nc3cnccn3c2NC2CCCC2)cc1,?,0,0,?,32µM,0
Cc1cc2nc(-c3ccc(SCC(=O)NC(C)C)nc3)[nH]c2cc1C,0,0,0,?,-,-
O=C(CN1C(=O)NC2(CCc3ccccc32)C1=O)Nc1ccc(Cl)cc1F (stereo unspecified),-,-,-,-,-,0
COCCn1c(N)c(N(Cc2ccccc2)C(=O)COc2ccccc2F)c(=O)[nH]c1=O,0,0,0,0,0,0
COc1cc(C(=S)N2CCOCC2)cc(OC)c1OC(=O)c1ccccc1[N+](=O)[O-],0,0,?,0,16µM,0
CCOC(=O)[C@@H]1[C@H]2COc3ccc(Br)cc3[C@@H]2N2C(=O)N(c3ccc(OC)cc3)C(=O)[C@]12C,3.29µM,0,0,0,0,-
CCCC(c1nnnn1C1CCCC1)N1CCN(C(=O)c2ccco2)CC1 (stereo unspecified),?,0,0,11.7µM,0,?
OC(c1ccc(F)cc1)(C1CCCCC1)C(CN1CCOCC1)c1ccccc1 (stereo unspecified),?,89µM,0,?,?,?
Cc1ccc(C(=O)Nc2ccccc2C(=O)N2CCCC(C)C2)cc1 (stereo unspecified),0,0,-,0,-,0
COCCNC(=O)C1(C)CCN(C(=O)c2oc3ccccc3c2C)C1 (stereo unspecified),-,-,-,-,-,0
COc1ccccc1-c1cc(N)n(S(=O)(=O)c2cccc3nsnc23)n1,0,0,0,?,?,0
CCCCOc1ccccc1NC(=O)CC1Sc2ccccc2NC1=O (stereo unspecified),-,0,-,-,-,0
O=C(C1=C(O)C(=O)N(CCN2CCOCC2)C1c1ccc(Br)cc1)c1cc2ccccc2o1 (stereo unspecified),?,32µM,-,0,0,0
Oc1ccc2ccccc2c1C=Nc1ccc(Cl)cn1,13.1µM,0,0,0,0,0
CC[n+]1c(C)sc2cc(C)ccc21,?,0,0,?,0,0
CCNC(=O)C1(C)CCCN1C(=O)c1cnc2ccccc2n1 (stereo unspecified),-,-,-,-,-,0
COCc1c(C(=O)OC)nnn1-c1ccc(C(F)(F)F)cc1[N+](=O)[O-],0,0,0,?,0,0
COc1ccc([C@H]2CC(=O)C=C(c3cccc(C(C)C)c3)C2)cc1OC,?,0,0,?,?,0
COc1cc(C(=O)OCCCN2CCCN(CCCOC(=O)c3cc(OC)c(OC)c(OC)c3)CC2)cc(OC)c1OC,0,-,-,9.5µM,8.9µM,0
O=C(O)Cc1ccc(C(=O)c2cccs2)s1,10.4µM,0,0,0,0,0
CSc1ccc(/C=C(\C#N)C(=O)Nc2cccc(C)c2)cc1,?,0,0,0,0,0
CCCCn1c(-c2ccc(OC)cc2)nc2c(=O)n(C)c(=O)[nH]c21,1.65µM,0,0,0[0.00184 µM],0,0
Cc1nc(-c2cccnc2)sc1C(=O)N/N=C/c1ccccc1Cl,0,0,0,0,0,0
O=C(Nc1cccc2cccnc12)c1csc([C@@H]2O[C@H](CO)[C@H](O)[C@H](O)[C@H]2O)n1,-,-,-,-,-,-99

# Assay outcomes as filed in PubChem.
